# According to the supplement of paper PMC11732987, “Enantioselective OTUD7B fragment discovery through chemoproteomics screening and high-throughput optimisation” (Communications Chemistry, 2025):
# Biological target: USP14 (UniProt P54578)
# Assay: log2 ratio of Biotin-Ahx-Ub-VS probe labelling (fragment/DMSO); higher = less target engagement (more negative = stronger competition), active = hit call of the paper (q ≤ 0.05, log2 ratio ≤ -1)
# Details: compound concentration: 200 uM; treatment time: 3 h
# Protocol: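 Competitive ABPP in HEK293T cell lysate. Lysates were treated with each chloroacetamide fragment at 200 µM for 3 h, then with Biotin-Ahx-Ub-VS (0.5 µM, 1 h), NeutrAvidin-enriched and analysed by diaPASEF LC-MS/MS. Protein LFQ was median-normalised; average log2 ratio is fragment/DMSO from an unpaired t-test (n=3 treated, n=44 DMSO). Hits: q ≤ 0.05, log2 ratio ≤ -1, unique peptides ≥ 2.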
# Sequence of USP14 (P54578 whole entry, the tested form may be a part): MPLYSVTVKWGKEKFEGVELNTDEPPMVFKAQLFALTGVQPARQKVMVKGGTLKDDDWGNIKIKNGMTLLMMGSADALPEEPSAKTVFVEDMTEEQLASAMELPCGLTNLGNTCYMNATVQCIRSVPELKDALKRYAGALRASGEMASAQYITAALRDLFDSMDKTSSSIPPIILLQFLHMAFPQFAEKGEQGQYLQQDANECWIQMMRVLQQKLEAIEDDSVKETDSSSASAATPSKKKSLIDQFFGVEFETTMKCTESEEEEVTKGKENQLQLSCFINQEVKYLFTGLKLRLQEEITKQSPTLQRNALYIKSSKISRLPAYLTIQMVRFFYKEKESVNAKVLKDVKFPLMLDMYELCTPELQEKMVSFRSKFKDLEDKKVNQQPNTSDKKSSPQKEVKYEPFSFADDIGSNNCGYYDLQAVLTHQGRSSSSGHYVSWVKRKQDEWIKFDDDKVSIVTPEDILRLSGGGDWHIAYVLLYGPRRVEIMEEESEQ
row,Compound,log2 ratio of Biotin-Ahx-Ub-VS probe labelling
1,Cc1ccc2nnc(CNC(=O)CCl)n2c1,0.17 (inactive)
2,O=C(CCl)N1CCCN(C(=O)c2ccc(Cl)cc2)CC1,-0.452 (inactive)
3,Cl.O=C(CCl)N1CCCC(c2ncc[nH]2)C1 (stereo not given),-0.141 (inactive)
4,O=C(CCl)N1CCC(c2ccn[nH]2)C1 (stereo not given),-0.0963 (inactive)
5,COCC[C@@H](NC(=O)CCl)c1ccccc1,0.0709 (inactive)
6,O=C(CCl)NCc1ccc(N2CCOCC2)nc1,-0.262 (inactive)
7,Cc1ccc(N(C(=O)CCl)C2C=CS(=O)(=O)C2)cc1 (stereo not given),-0.0859 (inactive)
8,O=C(CCl)NC1CCCCNC1=O (stereo not given),-0.476 (inactive)
9,Cl.Cn1ncc2c1CCCC2NC(=O)CCl (stereo not given),-0.227 (inactive)
10,O=C(CCl)N1CCOCC1C1CC1 (stereo not given),-0.212 (inactive)
11,O=C(CCl)NCC(=O)N1CCCC1,-0.0869 (inactive)
12,COc1ccc(Cl)cc1NC(=O)CCl,-0.655 (inactive)
13,COc1ccc(C2CCCN2C(=O)CCl)c(OC)c1 (stereo not given),-0.545 (inactive)
14,CC(NC(=O)CCl)c1cccc(Cl)c1 (stereo not given),-0.42 (inactive)
15,O=C(CCl)NC1CCN(C(=O)C2CCCCC2)CC1,-0.0275 (inactive)
16,CNC(=O)C1CCN(C(=O)CCl)CC1,-0.146 (inactive)
17,Cl.Cn1nccc1C(NC(=O)CCl)c1ccccc1 (stereo not given),-0.0812 (inactive)
18,Cc1cccc(C(CNC(=O)CCl)N2CCOCC2)c1.Cl (stereo not given),0.0229 (inactive)
19,Cc1nc(-c2cccc(NC(=O)CCl)c2)cs1,-0.378 (inactive)
20,O=C(CCl)NC1CCC(C(F)(F)F)CC1 (stereo not given),-0.454 (inactive)

row,Compound,log2 ratio of Biotin-Ahx-Ub-VS probe labelling
1,O=C(CCl)NCc1ccc(N2CCOCC2)c(F)c1,0.1 (inactive)
2,CS(=O)(=O)N1CCCN(C(=O)CCl)CC1,0.105 (inactive)
3,Cc1ccc(C)c(Oc2ccc(CNC(=O)CCl)cn2)c1.Cl,-0.371 (inactive)
4,Cc1cccc(NC(=O)[C@@H]2CCCN2C(=O)CCl)n1,-0.519 (inactive)
5,Cc1nc(CNC(=O)CCl)c2ccccn12.Cl,0.113 (inactive)
6,O=C(CCl)Nc1ccc(Cl)c(F)c1,-0.481 (inactive)
7,O=C(CCl)Nc1ccc(F)cc1Cl,-0.833 (inactive)
8,Cl.O=C(CCl)N1CCC(n2nc3ccccc3n2)CC1,-0.545 (inactive)
9,CC(NC(=O)CCl)c1cc2n(n1)CCCC2.Cl (stereo not given),-0.363 (inactive)
10,O=C(CCl)NCCc1cccc2ccccc12,0.0871 (inactive)
11,CN(C)C(=O)c1ccc(CNC(=O)CCl)cc1,0.0549 (inactive)
12,CC1(NC(=O)CCl)CCS(=O)(=O)C1 (stereo not given),-0.815 (inactive)
13,Cc1cccnc1NC(=O)C1CCN(C(=O)CCl)CC1.Cl,-0.377 (inactive)
14,O=C(CCl)NC(Cn1ccccc1=O)c1ccccc1 (stereo not given),-0.174 (inactive)
15,Cl.O=C(CCl)N1CCn2ncc(O)c2C1,-0.588 (inactive)
16,Cl.O=C(CCl)NCc1cc2c(nc1O)CCCC2,-0.12 (inactive)
17,O=C(CCl)N1CCOC2(CCC2)C1,0.0484 (inactive)
18,O=C(CCl)NC1CCOc2ccccc21 (stereo not given),-0.937 (inactive)
19,Cc1cccn2cc(CCNC(=O)CCl)nc12.Cl,-0.461 (inactive)
20,Cn1cc(CN(Cc2ccc(Cl)cc2)C(=O)CCl)cn1,-1.03 (active)
